Measured values: the supplement of paper PMC11732987, “Enantioselective OTUD7B fragment discovery through chemoproteomics screening and high-throughput optimisation” (Communications Chemistry, 2025)

Assays:
Assay in all cases: log2 ratio of Biotin-Ahx-Ub-VS probe labelling (fragment/DMSO); higher = less target engagement (more negative = stronger competition), active = hit call of the paper (q ≤ 0.05, log2 ratio ≤ -1)
Conditions in all cases: compound concentration: 200 uM; treatment time: 3 h
USP34 = USP34 (UniProt Q70CQ2)
Summary of the method: (§1)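 Each value is an average log2 ratio of fragment to vehicle, tested by unpaired t-test. The underlying Spectronaut label-free quantities were global-median-normalised, and only proteins with ≥2 unique peptides were included. Triplicate HEK293T lysate samples (495 µg) were exposed to fragment at 200 µM or vehicle for 3 h, then to Biotin-Ahx-Ub-VS at 0.5 µM final for 1 h, before NeutrAvidin enrichment of labelled DUBs, LysC and trypsin digestion, and diaPASEF LC-MS/MS.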

USP36 = biological target: T1, USP36 (UniProt Q9P275)
T1 sequence (whole entry): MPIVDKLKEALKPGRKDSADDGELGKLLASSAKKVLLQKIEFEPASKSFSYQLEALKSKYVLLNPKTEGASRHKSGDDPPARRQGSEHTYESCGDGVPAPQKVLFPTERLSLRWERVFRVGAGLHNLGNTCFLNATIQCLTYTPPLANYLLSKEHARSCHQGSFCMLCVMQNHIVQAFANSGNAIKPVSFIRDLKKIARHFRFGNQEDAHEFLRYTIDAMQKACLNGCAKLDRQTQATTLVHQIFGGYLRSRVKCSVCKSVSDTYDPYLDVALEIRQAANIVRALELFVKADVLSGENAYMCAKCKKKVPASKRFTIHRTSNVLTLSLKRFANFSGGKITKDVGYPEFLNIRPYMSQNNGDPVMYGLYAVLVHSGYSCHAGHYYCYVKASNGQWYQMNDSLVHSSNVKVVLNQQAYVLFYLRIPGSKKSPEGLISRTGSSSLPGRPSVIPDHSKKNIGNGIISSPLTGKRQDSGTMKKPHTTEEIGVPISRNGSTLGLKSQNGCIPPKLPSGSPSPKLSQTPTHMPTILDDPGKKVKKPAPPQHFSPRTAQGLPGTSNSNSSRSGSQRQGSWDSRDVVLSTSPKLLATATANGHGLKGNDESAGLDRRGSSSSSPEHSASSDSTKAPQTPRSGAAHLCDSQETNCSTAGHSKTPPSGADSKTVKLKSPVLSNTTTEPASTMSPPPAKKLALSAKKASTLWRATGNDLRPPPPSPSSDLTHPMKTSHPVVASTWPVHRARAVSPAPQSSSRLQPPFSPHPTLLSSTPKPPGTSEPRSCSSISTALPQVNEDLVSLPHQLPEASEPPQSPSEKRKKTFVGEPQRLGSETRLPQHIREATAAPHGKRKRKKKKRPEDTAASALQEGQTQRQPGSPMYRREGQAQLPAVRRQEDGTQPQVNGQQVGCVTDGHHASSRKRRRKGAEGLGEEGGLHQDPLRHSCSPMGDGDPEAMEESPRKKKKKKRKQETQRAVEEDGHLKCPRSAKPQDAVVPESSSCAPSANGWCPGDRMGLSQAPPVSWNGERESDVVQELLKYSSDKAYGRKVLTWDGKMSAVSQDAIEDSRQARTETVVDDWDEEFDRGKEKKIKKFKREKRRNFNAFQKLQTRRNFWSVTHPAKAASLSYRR
Summary of the method: as §1

USP38 = biological target: T2, USP38 (UniProt Q8NB14)
T2 sequence (whole entry): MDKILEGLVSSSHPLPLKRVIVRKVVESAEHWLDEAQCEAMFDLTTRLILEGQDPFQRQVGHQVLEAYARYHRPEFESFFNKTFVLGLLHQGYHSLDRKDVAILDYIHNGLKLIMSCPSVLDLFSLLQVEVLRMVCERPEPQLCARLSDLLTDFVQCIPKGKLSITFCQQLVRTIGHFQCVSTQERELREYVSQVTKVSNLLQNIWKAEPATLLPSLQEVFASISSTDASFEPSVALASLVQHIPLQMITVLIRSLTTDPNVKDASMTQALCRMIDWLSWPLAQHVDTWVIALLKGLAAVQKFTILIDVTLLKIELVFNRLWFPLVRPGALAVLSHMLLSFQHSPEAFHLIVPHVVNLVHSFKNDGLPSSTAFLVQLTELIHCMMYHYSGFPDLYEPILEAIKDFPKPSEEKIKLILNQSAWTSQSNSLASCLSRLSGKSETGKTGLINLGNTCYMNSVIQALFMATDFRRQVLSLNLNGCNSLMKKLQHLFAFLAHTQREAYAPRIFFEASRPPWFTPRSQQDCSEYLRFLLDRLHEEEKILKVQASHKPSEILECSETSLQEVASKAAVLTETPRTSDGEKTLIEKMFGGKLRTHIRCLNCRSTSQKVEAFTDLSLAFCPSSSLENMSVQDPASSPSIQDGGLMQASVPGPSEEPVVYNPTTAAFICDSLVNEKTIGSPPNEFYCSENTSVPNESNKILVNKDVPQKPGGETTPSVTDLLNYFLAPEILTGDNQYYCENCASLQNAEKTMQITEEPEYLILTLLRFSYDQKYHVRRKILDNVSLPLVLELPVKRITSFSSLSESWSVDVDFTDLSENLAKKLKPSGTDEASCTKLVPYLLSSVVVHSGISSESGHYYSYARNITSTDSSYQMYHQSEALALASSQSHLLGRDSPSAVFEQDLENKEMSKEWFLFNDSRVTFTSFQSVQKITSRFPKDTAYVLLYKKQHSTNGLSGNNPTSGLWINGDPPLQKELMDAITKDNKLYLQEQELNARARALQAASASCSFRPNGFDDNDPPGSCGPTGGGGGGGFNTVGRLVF
Summary of the method: as §1

USP39 = biological target: T3, USP39 (UniProt Q53GS9)
T3 sequence (whole entry): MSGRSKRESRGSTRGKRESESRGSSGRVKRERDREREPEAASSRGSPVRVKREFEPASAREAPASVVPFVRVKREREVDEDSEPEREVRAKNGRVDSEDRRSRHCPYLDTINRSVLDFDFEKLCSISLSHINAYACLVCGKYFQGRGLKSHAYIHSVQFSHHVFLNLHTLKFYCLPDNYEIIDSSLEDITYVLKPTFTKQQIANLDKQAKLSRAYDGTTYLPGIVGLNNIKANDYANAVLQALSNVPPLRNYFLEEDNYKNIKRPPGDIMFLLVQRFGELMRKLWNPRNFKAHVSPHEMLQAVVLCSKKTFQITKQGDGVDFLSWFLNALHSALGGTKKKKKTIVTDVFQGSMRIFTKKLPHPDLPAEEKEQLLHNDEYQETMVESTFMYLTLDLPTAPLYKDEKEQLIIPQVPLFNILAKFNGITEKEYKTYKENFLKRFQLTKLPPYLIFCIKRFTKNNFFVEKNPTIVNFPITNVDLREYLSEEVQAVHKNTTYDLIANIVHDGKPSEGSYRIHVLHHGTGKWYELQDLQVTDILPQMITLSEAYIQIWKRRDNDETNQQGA
Summary of the method: as §1

USP4 = biological target: T4, USP4 (UniProt Q13107)
T4 sequence (whole entry): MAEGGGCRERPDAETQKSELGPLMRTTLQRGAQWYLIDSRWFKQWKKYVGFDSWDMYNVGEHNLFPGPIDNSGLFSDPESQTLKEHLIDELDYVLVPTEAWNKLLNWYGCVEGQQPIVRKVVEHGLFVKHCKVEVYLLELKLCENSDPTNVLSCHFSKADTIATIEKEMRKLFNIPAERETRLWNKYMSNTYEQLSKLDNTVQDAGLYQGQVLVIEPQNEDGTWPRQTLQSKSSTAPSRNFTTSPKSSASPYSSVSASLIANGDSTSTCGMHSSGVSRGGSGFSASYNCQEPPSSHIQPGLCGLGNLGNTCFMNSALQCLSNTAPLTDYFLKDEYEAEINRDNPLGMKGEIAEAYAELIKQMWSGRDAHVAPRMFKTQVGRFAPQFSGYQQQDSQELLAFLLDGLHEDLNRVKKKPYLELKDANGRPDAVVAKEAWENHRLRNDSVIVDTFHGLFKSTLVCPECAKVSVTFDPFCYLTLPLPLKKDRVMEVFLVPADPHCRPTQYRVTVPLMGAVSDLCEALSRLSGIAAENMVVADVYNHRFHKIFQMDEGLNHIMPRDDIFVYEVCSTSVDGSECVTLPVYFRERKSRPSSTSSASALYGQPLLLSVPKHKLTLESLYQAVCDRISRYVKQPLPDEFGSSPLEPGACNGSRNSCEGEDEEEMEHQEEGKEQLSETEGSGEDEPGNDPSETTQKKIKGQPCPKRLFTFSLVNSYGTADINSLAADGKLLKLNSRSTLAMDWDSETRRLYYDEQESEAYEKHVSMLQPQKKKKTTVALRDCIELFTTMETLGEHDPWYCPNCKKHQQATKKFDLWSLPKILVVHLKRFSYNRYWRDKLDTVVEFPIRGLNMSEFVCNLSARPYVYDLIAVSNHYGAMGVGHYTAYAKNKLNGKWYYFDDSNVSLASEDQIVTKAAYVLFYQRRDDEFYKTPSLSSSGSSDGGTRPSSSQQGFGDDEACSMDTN
Summary of the method: as §1

Measured: log2 ratio of Biotin-Ahx-Ub-VS probe labelling

Chain of USP34 (Q70CQ2 whole entry, the tested form may be a part): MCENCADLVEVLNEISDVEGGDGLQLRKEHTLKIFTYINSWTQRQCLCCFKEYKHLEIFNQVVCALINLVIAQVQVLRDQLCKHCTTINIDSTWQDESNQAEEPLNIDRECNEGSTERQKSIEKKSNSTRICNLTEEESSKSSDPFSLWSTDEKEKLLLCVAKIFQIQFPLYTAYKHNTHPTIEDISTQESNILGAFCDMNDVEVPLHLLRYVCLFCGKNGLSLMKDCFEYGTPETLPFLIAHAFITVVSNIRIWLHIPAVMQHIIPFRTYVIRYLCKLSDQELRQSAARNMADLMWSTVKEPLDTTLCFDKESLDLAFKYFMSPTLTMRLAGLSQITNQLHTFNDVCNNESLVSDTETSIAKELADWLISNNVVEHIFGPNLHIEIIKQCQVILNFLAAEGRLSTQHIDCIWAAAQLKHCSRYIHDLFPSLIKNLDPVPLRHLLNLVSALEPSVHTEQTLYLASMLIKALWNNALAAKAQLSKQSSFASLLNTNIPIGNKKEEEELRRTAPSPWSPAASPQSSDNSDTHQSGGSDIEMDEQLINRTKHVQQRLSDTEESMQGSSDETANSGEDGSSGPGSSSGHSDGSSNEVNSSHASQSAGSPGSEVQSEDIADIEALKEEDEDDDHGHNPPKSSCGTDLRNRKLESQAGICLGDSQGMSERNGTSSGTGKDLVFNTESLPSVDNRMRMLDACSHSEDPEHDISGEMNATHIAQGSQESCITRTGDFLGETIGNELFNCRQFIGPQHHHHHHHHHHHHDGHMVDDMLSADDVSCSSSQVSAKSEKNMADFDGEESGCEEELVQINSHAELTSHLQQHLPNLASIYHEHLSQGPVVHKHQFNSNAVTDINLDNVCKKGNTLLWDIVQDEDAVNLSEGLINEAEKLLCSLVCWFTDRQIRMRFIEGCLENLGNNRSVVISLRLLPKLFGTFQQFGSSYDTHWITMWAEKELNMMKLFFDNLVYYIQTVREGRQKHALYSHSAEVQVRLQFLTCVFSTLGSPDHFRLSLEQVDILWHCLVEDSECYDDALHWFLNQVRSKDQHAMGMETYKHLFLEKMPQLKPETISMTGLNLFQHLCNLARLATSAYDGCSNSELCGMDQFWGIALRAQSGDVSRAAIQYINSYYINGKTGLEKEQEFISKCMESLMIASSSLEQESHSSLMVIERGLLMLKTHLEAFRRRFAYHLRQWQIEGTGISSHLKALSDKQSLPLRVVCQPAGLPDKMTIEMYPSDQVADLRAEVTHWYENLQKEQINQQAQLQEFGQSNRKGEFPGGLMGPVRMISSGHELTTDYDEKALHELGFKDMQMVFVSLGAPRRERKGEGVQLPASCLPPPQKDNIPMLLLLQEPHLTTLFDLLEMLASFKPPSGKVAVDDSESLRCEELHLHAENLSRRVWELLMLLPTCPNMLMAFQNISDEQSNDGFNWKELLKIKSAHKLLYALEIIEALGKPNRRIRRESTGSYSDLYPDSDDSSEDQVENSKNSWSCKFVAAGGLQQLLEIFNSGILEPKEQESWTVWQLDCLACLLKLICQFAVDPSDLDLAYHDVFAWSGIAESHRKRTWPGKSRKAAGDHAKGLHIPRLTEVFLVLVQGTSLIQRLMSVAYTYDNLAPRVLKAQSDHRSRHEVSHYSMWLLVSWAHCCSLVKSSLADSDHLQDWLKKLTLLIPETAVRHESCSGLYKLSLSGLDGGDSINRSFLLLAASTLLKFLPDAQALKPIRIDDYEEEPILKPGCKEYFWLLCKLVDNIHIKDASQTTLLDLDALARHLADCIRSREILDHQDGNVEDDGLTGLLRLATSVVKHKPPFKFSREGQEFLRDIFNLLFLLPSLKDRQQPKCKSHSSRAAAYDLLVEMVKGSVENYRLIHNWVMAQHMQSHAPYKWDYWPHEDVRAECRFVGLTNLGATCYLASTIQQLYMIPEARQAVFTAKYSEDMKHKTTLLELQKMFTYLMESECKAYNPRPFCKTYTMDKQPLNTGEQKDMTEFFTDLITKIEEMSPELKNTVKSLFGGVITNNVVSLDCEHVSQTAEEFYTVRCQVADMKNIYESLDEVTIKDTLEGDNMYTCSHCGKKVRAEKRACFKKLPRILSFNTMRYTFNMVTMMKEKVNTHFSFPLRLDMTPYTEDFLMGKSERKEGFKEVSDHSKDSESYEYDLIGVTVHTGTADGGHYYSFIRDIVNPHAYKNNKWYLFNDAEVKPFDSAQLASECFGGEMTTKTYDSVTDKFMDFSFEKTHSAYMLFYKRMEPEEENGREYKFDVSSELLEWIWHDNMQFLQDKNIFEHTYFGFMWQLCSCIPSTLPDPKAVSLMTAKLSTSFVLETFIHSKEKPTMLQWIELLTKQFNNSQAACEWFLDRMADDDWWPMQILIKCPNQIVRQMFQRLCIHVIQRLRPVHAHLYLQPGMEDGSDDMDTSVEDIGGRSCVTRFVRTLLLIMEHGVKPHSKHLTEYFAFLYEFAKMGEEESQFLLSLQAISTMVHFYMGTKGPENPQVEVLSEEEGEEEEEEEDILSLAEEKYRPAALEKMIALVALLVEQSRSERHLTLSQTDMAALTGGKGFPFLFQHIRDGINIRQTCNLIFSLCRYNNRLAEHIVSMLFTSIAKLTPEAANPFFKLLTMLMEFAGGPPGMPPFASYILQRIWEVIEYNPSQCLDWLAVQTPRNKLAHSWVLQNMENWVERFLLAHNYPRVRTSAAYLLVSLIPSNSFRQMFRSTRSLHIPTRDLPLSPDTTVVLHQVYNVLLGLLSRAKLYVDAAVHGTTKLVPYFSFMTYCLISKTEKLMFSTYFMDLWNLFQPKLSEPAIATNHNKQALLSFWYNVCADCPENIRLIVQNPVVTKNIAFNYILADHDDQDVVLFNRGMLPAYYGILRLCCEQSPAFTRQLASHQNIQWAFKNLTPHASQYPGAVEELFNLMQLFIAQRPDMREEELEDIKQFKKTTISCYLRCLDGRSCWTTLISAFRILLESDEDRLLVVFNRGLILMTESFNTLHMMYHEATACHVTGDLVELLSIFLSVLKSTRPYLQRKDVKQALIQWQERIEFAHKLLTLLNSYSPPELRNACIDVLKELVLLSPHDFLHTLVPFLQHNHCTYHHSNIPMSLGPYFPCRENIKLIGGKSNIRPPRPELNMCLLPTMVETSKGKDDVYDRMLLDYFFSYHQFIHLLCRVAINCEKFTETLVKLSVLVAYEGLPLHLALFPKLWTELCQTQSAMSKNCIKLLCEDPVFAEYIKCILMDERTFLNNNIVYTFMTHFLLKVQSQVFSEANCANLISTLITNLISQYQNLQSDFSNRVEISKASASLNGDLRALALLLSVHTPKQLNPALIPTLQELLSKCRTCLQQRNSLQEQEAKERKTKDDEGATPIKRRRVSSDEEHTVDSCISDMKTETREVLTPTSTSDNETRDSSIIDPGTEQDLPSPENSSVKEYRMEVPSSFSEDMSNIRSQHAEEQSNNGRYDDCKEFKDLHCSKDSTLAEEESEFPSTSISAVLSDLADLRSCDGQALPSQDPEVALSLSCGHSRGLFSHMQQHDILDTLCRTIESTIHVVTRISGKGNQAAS

Cc1ccc(CN(CCO)C(=O)CCl)cc1
inactive: USP34 0.0432 | USP36 -0.00999 | USP38 -0.303 | USP39 -0.0925 | USP4 -0.21
